# Data from PubChem BioAssay.
# The source made the active and inactive calls.
# How the values were obtained:
# [1] = binders of probe aFSTL3 on microarray, primary screen, stem cell growth factor project, biochemical, small-molecule microarray, fluorescence 635/667 (AID 1064); settings: higher = more signal;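 also: measures binding of the biotinylated anti-FSTL3 antibody to printed compounds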
# [2] = binders from COS7 lysate, DM2A8 probe, primary screen, torsin A project, cell lysate, small-molecule microarray, fluorescence 635/667 (AID 1065); settings: higher = more signal, COS7 lysate expressing mutant human TOR1A
# [3] = binders of probe aFGF2 on microarray, primary screen, stem cell growth factor project, biochemical, small-molecule microarray, fluorescence 635/667 (AID 1067); settings: higher = more signal;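 also: measures binding of biotinylated aFGF2 protein to printed compounds on slides; z-score merges feature fluorescence and signal-to-noise across triplicate slides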
# [4] = binders of probe aFGF10 on microarray, primary screen, stem cell growth factor project, biochemical, small-molecule microarray, fluorescence 635/667 (AID 1071); settings: higher = more signal;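 also: score merges 667 nm spot intensity and signal to noise from triplicate slides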
# [5] = target: Neurogenic locus notch homolog protein 2 (Homo sapiens) (UniProt Q04721); experiment: Notch2 binders on small-molecule microarrays, primary screen, biochemical, small-molecule microarray, 635 nm fluorescence, stem cell growth factors (AID 1073); settings: Notch2 binding, higher = more signal
# Sequence of Neurogenic locus notch homolog protein 2 (Homo sapiens) (Q04721 whole entry, looked up, canonical isoform): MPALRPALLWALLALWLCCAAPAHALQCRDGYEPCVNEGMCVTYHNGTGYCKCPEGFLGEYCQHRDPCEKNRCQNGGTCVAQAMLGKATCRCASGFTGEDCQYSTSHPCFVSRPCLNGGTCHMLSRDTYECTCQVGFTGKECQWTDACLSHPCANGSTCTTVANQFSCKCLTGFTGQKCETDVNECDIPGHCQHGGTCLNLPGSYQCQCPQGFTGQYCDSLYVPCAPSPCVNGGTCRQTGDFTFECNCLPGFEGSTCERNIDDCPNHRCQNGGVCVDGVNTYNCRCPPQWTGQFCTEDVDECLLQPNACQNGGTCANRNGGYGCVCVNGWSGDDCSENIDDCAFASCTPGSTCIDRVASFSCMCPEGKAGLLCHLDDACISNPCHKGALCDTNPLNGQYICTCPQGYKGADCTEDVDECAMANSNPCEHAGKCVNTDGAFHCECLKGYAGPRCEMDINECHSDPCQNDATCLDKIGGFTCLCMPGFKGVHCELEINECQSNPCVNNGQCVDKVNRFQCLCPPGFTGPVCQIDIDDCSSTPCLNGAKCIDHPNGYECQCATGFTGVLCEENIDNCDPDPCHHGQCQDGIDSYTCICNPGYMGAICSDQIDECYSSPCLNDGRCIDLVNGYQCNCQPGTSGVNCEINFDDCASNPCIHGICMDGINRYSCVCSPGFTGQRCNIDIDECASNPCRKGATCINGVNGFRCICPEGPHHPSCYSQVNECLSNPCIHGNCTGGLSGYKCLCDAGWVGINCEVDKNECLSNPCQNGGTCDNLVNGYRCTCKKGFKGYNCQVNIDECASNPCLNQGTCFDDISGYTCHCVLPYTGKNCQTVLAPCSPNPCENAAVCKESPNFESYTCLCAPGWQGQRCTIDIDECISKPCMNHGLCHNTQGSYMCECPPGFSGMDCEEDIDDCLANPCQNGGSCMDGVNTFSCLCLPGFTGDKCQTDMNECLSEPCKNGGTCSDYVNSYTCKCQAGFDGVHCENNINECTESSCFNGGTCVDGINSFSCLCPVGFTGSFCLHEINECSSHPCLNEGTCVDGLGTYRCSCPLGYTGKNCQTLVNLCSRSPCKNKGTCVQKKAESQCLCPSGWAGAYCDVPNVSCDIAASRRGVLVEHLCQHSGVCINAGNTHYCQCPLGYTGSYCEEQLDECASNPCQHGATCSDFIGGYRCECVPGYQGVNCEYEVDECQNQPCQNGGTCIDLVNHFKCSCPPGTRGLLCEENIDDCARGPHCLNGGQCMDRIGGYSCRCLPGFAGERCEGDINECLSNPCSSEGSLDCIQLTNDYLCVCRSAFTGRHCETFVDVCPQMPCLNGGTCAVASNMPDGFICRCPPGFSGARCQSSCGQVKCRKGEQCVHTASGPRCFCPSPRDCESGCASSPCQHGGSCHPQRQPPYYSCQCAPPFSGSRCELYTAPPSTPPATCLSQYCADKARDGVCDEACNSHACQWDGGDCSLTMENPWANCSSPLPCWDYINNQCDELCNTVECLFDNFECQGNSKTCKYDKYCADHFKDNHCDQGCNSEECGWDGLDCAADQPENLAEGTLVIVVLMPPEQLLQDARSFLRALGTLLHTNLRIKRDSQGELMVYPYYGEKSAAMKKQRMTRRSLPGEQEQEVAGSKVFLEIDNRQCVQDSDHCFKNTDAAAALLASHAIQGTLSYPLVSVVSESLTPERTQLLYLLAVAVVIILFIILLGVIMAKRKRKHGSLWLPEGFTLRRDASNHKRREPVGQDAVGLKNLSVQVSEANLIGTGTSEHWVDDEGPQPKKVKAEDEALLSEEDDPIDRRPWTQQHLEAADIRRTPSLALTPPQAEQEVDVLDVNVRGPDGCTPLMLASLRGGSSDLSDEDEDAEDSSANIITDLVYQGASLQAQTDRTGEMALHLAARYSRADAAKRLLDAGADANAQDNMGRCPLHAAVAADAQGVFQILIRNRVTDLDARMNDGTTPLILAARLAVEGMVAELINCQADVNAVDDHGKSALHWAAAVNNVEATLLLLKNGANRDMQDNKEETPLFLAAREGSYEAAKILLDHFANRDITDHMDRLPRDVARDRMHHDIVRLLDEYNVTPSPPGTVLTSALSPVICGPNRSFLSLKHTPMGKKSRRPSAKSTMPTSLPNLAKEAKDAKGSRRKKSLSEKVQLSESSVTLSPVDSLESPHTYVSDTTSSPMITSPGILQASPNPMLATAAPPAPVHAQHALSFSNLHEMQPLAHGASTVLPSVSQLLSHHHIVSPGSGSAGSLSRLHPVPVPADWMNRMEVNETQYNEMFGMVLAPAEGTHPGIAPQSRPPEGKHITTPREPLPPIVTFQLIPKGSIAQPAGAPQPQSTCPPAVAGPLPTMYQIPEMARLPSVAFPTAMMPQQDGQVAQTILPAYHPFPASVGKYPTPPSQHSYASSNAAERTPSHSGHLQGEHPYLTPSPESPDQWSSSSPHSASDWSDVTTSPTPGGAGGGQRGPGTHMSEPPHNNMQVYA
# [6] = target: Pro-neuregulin-1, membrane-bound isoform (Homo sapiens) (UniProt Q02297); experiment: NRG1 binders on small-molecule microarrays, primary screen, psychiatric disease protein project, biochemical, small-molecule microarray, fluorescence 635/667 (AID 1075); settings: NRG1 binding, 635 nm fluorescence, higher = more signal;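 also: score combines 667 nm spot fluorescence with signal to noise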
# Sequence of Pro-neuregulin-1, membrane-bound isoform (Homo sapiens) (Q02297 whole entry, looked up, the tested form may be a part, canonical isoform): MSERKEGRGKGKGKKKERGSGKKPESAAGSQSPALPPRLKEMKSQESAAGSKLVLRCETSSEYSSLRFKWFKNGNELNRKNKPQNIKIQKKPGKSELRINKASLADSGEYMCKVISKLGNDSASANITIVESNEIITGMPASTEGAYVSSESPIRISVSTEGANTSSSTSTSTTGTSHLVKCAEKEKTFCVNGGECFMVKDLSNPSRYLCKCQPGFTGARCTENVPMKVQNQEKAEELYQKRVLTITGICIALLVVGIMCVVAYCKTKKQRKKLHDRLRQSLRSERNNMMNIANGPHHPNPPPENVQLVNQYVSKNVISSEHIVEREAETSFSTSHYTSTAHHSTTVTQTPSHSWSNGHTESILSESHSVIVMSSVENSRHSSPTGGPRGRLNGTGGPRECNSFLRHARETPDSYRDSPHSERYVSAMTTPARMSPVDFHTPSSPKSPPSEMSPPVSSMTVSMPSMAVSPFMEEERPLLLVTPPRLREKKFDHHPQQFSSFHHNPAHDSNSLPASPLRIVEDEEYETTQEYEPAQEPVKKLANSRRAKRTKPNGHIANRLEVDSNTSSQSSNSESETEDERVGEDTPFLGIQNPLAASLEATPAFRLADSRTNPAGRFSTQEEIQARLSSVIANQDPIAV
# [7] = tested on: Neuregulin-1 EGF-like domain; experiment: binders of neuregulin-1 EGF-like domain, primary screen, biochemical, small-molecule microarray, 635 nm fluorescence (AID 1081); settings: small-molecule microarray binding, higher = more signal;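 also: binding of the protein to compounds printed on small-molecule microarray slides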
# [8] = FRG1 promoter luciferase signal modulators, primary screen, FRG1 inhibition for FSHD, cell-based, C2C12 myotubes, firefly/Renilla luciferase, luminescence (AID 1084); settings: higher = more signal, called active from +8 up or from −8 down
# [9] = binders of probe aFST on microarray, primary screen, stem cell growth factor project, biochemical, small-molecule microarray, fluorescence 635/667 (AID 1086); settings: higher = more signal;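 also: score merges 667 nm fluorescence with signal-to-noise of each printed compound spot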
# [10] = binders of probe aHhip on microarray, primary screen, stem cell growth factor project, biochemical, small-molecule microarray, fluorescence 635/667 (AID 1087); settings: higher = more signal;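 also: score merges spot fluorescence at 667nm with spot signal to noise ratio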
SMILES,composite z-score [1],composite z-score [2],composite z-score [3],composite z-score [4],composite z-score [5],composite z-score [6],composite z-score [7],z-score [8],composite z-score [9],composite z-score [10]
CCCCN1CC=CC23O[C@@H]4C=CCCOC(=O)C4[C@H]2C(=O)N(CCCCCO)[C@@H]3C1=O (stereo not given in full),-0.376,-0.055,-0.107,-0.0632,-1.06,-0.169,1.46,-0.834 (inactive),-0.79,0.107
C=C(CCCC)/C(=C/C[C@@H](OC(C)=O)c1ccccc1OCCO)c1cc(C(=O)OC)ccc1OC,0.0248,-0.0044,-0.0996,0.187,-0.659,-0.0693,-0.0487,0.549 (inactive),-0.38,-0.271
CC1CC/C=C\[C@H]2OC34C=CCN(Cn5nnc6ccccc65)C(=O)[C@H]3N(CCCCCO)C(=O)[C@@H]4C2C(=O)O1 (stereo not given in full),-0.05,-0.67,-0.148,-0.499,-1.38,-0.917,-0.417,-0.373 (inactive),-0.815,-0.251
COC(=O)C(CC#Cc1ccc2c(c1)[C@]1(C(=O)N2)[C@H](c2ccccc2OCCO)N2[C@H](c3ccccc3)[C@H](c3ccccc3)OC(=O)[C@H]2[C@@H]1C(=O)O)C(=O)OC,0.187,0.856,0.0876,0.866,0.275,1.65,1.32,-0.173 (inactive),0.411,0.426
CN1C(=O)C2C=CC(C(O)C=Cc3ccc([N+](=O)[O-])cc3)N(Nc3ccccc3)C2C1=O (stereo not given),-0.283,0.617,0.0411,0.497,1.25,1.59,1.35,2.12 (inactive),0.998,-0.132
CC(C)CNC(=O)[C@@]1(Cc2ccccc2I)c2ccccc2C(=O)N(Cc2ccccc2C(F)(F)F)[C@H]1c1ccc(CO)cc1,0.0085,0.0038,-0.118,-0.128,-1.46,0.89,-0.13,0.49 (inactive),-0.374,-0.236
C[N+](C)(C)CCCC[C@@H]1NC(=O)[C@H]2C[C@@H](C(=O)NCCCCCCNC(=O)CS)[C@@H](c3ccc(O)cc3)N2C1=O,0.312,2,-0.131,-0.457,-1.36,1.7,1.41,-0.395 (inactive),-0.39,-0.0994
CC1CC/C=C\[C@H]2OC34C=CCN(c5ccc6ccccc6c5)C(=O)[C@H]3N(CCO)C(=O)[C@@H]4C2C(=O)O1 (stereo not given in full),-0.17,0.122,-0.0996,0.0867,-1.18,-0.378,0.868,0.571 (inactive),-0.358,1.74
CO[C@H]1O[C@H](CO)[C@@H](OC(=O)Nc2cccc(F)c2)[C@H](OC(=O)Nc2ccccc2)[C@H]1OC(=O)Nc1ccccc1,-0.246,1.35,0.0664,0.466,1.07,0.981,1.36,0.746 (inactive),0.724,-0.191
COCCOC(=O)N1C(=O)[C@@]2(c3cc(C#Cc4ccc(OC)cc4)ccc31)[C@H](c1ccc(O)cc1)N1[C@H](c3ccccc3)[C@H](c3ccccc3)OC(=O)[C@H]1[C@@H]2C(=O)Nc1nc2ccccc2s1,-0.304,0.262,-0.0724,0.554,1.29,1.06,1.24,2.63 (inactive),0.251,-0.249
CC[C@@H]1C=C(C(=O)O)[C@H](c2ccc(C)cc2)N1S(=O)(=O)c1ccc(C)cc1,-0.139,0.719,-0.0246,-0.256,1.1,0.929,1.29,-0.143 (inactive),0.593,0.126
CCCC(=O)N(CCc1c[nH]c2ccccc12)[C@@H]1CC(C(=O)NCCO)=C[C@H](Oc2c(I)cc(CO)cc2OC)[C@H]1O,-0.279,0.809,-0.0692,0.187,-0.11,-0.0724,0.315,-0.667 (inactive),-0.0945,-0.214
CCCCN1CC=CC23O[C@@H]4/C=C\CCCOC(=O)C4[C@H]2C(=O)N(CCCO)[C@@H]3C1=O (stereo not given in full),0.228,-0.7,-0.036,-0.0326,-0.913,0.817,1.46,0.829 (inactive),-0.629,-0.318
CCCC=C(CCC)[C@@H](NC(=O)OCC(C)C)c1ccccc1,1.28,-0.122,0.685,0.444,1.33,-0.111,0.762,2.06 (inactive),2.06,0.152
COc1cc2c(cc1O)C=[N+](Cc1cc3c(cc1Br)OCO3)CC2,0.305,0.08,-0.131,0.0873,-0.441,0.632,0.042,2.28 (inactive),-0.332,-0.137
C=C(CCCC)C(=O)CC[C@H](OC(=O)c1cccnc1)c1ccc(OCCO)cc1,0.242,1.4,-0.116,0.149,-0.65,0.766,0.761,-0.916 (inactive),-0.0065,-0.0994
Cc1ccc(/C=C/C=O)cc1,0.16,-0.513,-0.0704,0.2,-0.516,-0.0188,-0.452,0.944 (inactive),-0.0522,0.0156
C=CCC(OC(C)=O)[C@@H]1[C@@H](N(Cc2ccc(-c3cccc(C(F)(F)F)c3)o2)C(=O)Cc2ccc(OC)cc2)c2cc(OCCCO)ccc2N1C(=O)c1ccc2ccccc2c1 (stereo not given in full),0.0929,-0.404,-0.043,-0.608,-0.654,0.522,-0.125,0.782 (inactive),0.234,-0.236
CN1CCC(CCCO)=CC1c1cccs1 (stereo not given),-0.017,0.0383,-0.159,-0.959,-1.01,0.968,0.72,0.159 (inactive),-0.142,-0.0491
O=C1O[C@H](c2ccccc2)[C@H](c2ccccc2)N2[C@H]1[C@@H](C(=O)NC[C@H](O)c1ccccc1)[C@]1(C(=O)Nc3ccc(C#CC4=CCCCC4)cc31)[C@H]2c1ccccc1OCCO,0.185,0.463,0.0637,0.496,0.908,0.298,1.07,-0.341 (inactive),0.599,-0.0645
N#Cc1ccc(C(O)C2C=CC3C(=O)N(c4ccccc4)C(=O)C3N2Nc2ccccc2F)cc1 (stereo not given),-0.367,0.362,0.315,0.936,1.37,1.24,-0.0077,0.372 (inactive),0.716,-0.0994
